Hits are enriched below; roughly 11% of the tested compounds scored in any of these assays.
INS promoter inh = TRM-6 insulin promoter activity inhibition | 130,000 tested, 0.9% active | TRM-6 cells (human fetal islet line), insulin promoter-eGFP reporter, imaging; reporter expression induced with tamoxifen | inhibition, % at 2 µM;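 active means inhibition above the mean plus 3 SD, with well images judged a real hit on visual review, cut at about 60% in these data, passing the limit was not always enough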
Ins promoter up = MIN6 insulin promoter up-regulation. 190,000 tested, 0.3% active. MIN6 insulin promoter-GFP reporter, high-content imaging; active compounds read high. z-score at 5 µM;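 active means z-score above 3 at 5 µM with at least 500 cells counted in the well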
Autophagy mod = autophagy modulation, high-content screen | MEF GFP-LC3 puncta imaging; test concentration mostly 10 µM | calls only at 10 µM (by protocol) | 190,000 tested, 0.98% active;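 active means percentage of spot-positive cells more than 3 SD above its plate mean, without a fluorescence outlier flag or 80% toxicity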
WT yeast gro inh = growth inhibition of WT yeast, mitochondrial fusion screen; mitochondrial fusion phenotypic screen, WT strain; 190,000 tested, 2.1% active; inhibition, % at 10 µM; in the data active means inhibition above about 58%; tested in S. cerevisiae
Lmaj promast = Leishmania major promastigote growth inhibition | Leishmania major promastigotes, resazurin fluorescence viability | inhibition, % at 10 µM | 200,000 tested, 9% active; in the data active means inhibition above about 50%;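 further: promastigotes grown with compound for 44 hours at 28 °C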
Large screens that a line does not name were inactive.

CCNc1ccc(S(=O)(=O)N(C)C)cc1NCC(=O)Nc1ccccc1Cl	none (no result: INS promoter inh)
CCc1cc2c(cc3c(=O)n(CC(=O)NCCCN4CC(C)CC(C)C4)ncn32)s1 (centres undefined)	Lmaj promast 84 (no result: INS promoter inh)
Cc1ccc(C2c3c(oc4ccccc4c3=O)C(=O)N2c2nnc(C)s2)o1 (centres undefined)	INS promoter inh inconclusive (no result: Ins promoter up, WT yeast gro inh)
CCC(C)(C)n1nnnc1C(c1ccncc1)N1CCC(C)CC1 (centres undefined)	none
CCc1ccc2[nH]c(=O)c(CN(CCN(C)C)C(=O)Nc3ccccc3OC)cc2c1	none
O=C(N/N=C/c1cc([N+](=O)[O-])ccc1N1CCCCCC1)c1ccccn1	Lmaj promast 60
C/C(=N\NC(=S)Nc1c(C)cccc1C)c1ccc(OC(F)F)cc1	none
CCCCCC1(C(=O)OCC)CC(CSC(=N)N)OC1=O (centres undefined)	none
CC1CCc2nc(NC(=O)C3CC3)sc2C1 (centres undefined)	none
CCCc1nccn1S(=O)(=O)c1cc(OC)ccc1OC	INS promoter inh 75.0
N/C(=N\OC(=O)c1cccc2ccccc12)c1ccc(Br)cc1	WT yeast gro inh 77
Cc1ccc2cc(CN(Cc3ccc4c(c3)OCO4)Cc3nnnn3Cc3ccco3)c(=O)[nH]c2c1	Lmaj promast 77 (no result: INS promoter inh)
c1ccc(Cc2ccc(OCCn3cncn3)cc2)cc1	none
O=C(COC(=O)c1ccco1)NCC1CCCO1 (centres undefined)	Ins promoter up 3.04
c1ccc(-c2csc3nnc(SCc4ccc5c(c4)OCCO5)n23)cc1	Lmaj promast 56
CC(C)(C)NC(=O)CSc1ncnc2c1nnn2Cc1ccccc1Cl	Lmaj promast 57
CC(C)CC(=O)Nc1cccc(NC(=O)CC(C)C)n1	Lmaj promast 52.2
Cn1c(-c2ccc(Br)cc2)cnc1NCc1cccnc1	Lmaj promast 99.7
CCNc1nc(NCC)nc(N/N=C/c2ccc(OC)cc2)n1	none (no result: INS promoter inh, Autophagy mod, WT yeast gro inh, Lmaj promast)
COc1ccc(S(=O)(=O)N2CCC(CN3C(=O)c4cccc5cccc(c45)C3=O)CC2)cc1	Lmaj promast 98
CCc1ccc(OCC(=O)N/N=C/c2cc([N+](=O)[O-])ccc2N2CCCCCC2)cc1	Lmaj promast 100
O=C(N/N=C/c1c[nH]c2ccccc12)C1CC1c1ccccc1 (centres undefined)	none
COc1ccc(CCCC(=O)Nc2ccc(F)cc2)cc1	none
CC(C)(C)C(C(Oc1ccc(Cl)cc1)n1cncn1)n1nnnc1C(c1cccc(Cl)c1)N1CCCCC1 (centres undefined)	Ins promoter up inconclusive, Lmaj promast 65
COc1ccc(CNCc2cn(-c3cccc(F)c3)nc2-c2ccc(C)o2)cc1	WT yeast gro inh 71, Lmaj promast 96 (no result: INS promoter inh)
Cc1ccc(Oc2ccc(-c3nnc(-c4ccccc4)o3)cc2[N+](=O)[O-])cc1C	Lmaj promast 59.7
O=c1c2ccccc2c(-c2ccccc2)nn1Cc1c(Cl)cccc1Cl	WT yeast gro inh 61
COCCn1c(=NC(=O)c2cc(-c3cccs3)nc3ccccc23)sc2cc(S(N)(=O)=O)ccc21	none
COc1ccc(C(=O)N2CCN(Cc3ccc4c(c3)OCO4)CC2)cc1[N+](=O)[O-]	none (no result: INS promoter inh)
N#CC1=C(N)N=C(SCc2cccc3ccccc23)C(C(N)=O)C12CCCCC2 (centres undefined)	Lmaj promast 100.0 (no result: Ins promoter up)
CCOc1ccc(NC(=O)N(C2CCCCC2)C(C)c2cccnc2)cc1 (centres undefined)	Lmaj promast 87 (no result: INS promoter inh)
C/C=C1\C(OC2OC(CO)C(O)C(O)C2O)OC=C(C(=O)OC)C1CC(=O)OCC1C(C)C(OC(=O)CC2C(C(=O)OC)=COC(OC3OC(CO)C(O)C(O)C3O)/C2=C\C)CC1C(CO)CO (centres undefined)	none (no result: INS promoter inh)
COc1ccc(NC(=O)NCCN2CCc3ccccc3C2)cc1	none
c1ccc2c(-c3csc(-c4ccncc4)n3)c[nH]c2c1	Autophagy mod active (no result: Ins promoter up)
COc1ccc(Cc2n[nH]c(=S)n2C)cc1Br	none
Cc1ccc(-c2nnn3c2nc(Cl)c2ccccc23)cc1	none (no result: Ins promoter up)
O=c1cc(Nc2ccc3c(c2)OCCO3)[nH]c(=O)n1-c1ccc(Br)cc1	none
Cc1ccc2c(ccc(=S)n2C)c1	none
O=c1c(-c2cnn(-c3ccccc3)c2)coc2cc(O)ccc12	Lmaj promast 96 (no result: INS promoter inh)
CC1Cc2cc(/C(O)=C3/C(=O)C(=O)N(CC4CCCO4)C3c3ccco3)ccc2O1 (centres undefined)	none
O=C(Cc1ccccc1)N1CCC(c2nc(-c3ccc(F)cc3)no2)CC1	none (no result: INS promoter inh)
COc1cc2cc(/C=C/C(=O)c3ccco3)c(Cl)nc2cc1OC	Lmaj promast 76
Cc1ccc2cc(CNC(C)C)c(=O)[nH]c2c1	none (no result: INS promoter inh)
COc1ccc(N2CCN(C(CNC(=O)C(=O)NCCc3c[nH]c4ccccc34)c3ccco3)CC2)cc1 (centres undefined)	Lmaj promast 65
Nc1nonc1C(=O)N/N=C/c1cc(Br)ccc1O	Lmaj promast 99
C#CCOc1nc(OCC#C)nc(OCC#C)n1	none (no result: INS promoter inh)
CC(=O)c1c(C)[nH]c(C(=O)Nc2cccc(S(=O)(=O)N(C)c3ccccc3)c2)c1C	Lmaj promast 95.3
CCCN(CC(=O)Nc1ccc(F)c(F)c1F)CC(=O)Nc1c(Cl)cccc1Cl	none
CC(C)(C)N(CC#CCC1(O)c2ccccc2-c2ccccc21)CCO	none (no result: INS promoter inh)
O=C(c1ccccc1Sc1cccc2ccccc12)N1CCOCC1	none (no result: Ins promoter up)
S=c1[nH]nc(-c2cc(-c3ccsc3)n[nH]2)n1-c1cccc2ccccc12	Lmaj promast 74.6
Cc1ccccc1NC(=O)COC(=O)/C=C/c1cn(-c2ccccc2)nc1-c1cccnc1	Lmaj promast 53
CN(C)c1ccc(-c2n(C)c3ccccc3[n+]2C)cc1	Ins promoter up inconclusive, Lmaj promast 100 (no result: INS promoter inh)
Cc1cc(C)c2cc(C#N)c(NCCNC(=S)NCCCN3CCOCC3)nc2c1	none (no result: INS promoter inh)
C/C(Cn1nc([N+](=O)[O-])cc1C)=N\NC(=O)c1cccc(Br)c1	Lmaj promast 86 (no result: INS promoter inh)
CCC(C)NC(=S)N1CCN(C)CC1 (centres undefined)	none (no result: INS promoter inh)
COc1ccc(/C(C)=N/NS(=O)(=O)c2cc(C)ccc2C)c(OC)c1	none
COc1cc(/C=C(\C#N)c2nc3ccccc3[nH]2)ccc1Oc1ccc([N+](=O)[O-])cn1	none
Cc1ccc(NC(=O)C2CC(=O)Nc3nncn32)cc1 (centres undefined)	none (no result: INS promoter inh, Ins promoter up)
CCOc1cccc(/C=N/NC(=O)c2cc(-c3cccn3C)n[nH]2)c1O	Lmaj promast 98.2 (no result: INS promoter inh)
O=C(/C=C/c1ccco1)NC(=S)NNC(=O)c1ccco1	Lmaj promast 94
COc1ccc(OC)c(NC(=O)CCC(=O)N(Cc2ccc(OC)c(OC)c2)c2nccs2)c1	none (no result: INS promoter inh)
O=C1CC(N(CCc2ccccc2)C(=S)Nc2ccccc2)C(=O)N1c1ccc(Br)cc1 (centres undefined)	WT yeast gro inh 69.5 (no result: INS promoter inh)
O=C(CSc1nc2ccccc2c(=O)n1-c1ccccc1)N/N=C/C=C/c1ccccc1[N+](=O)[O-]	none (no result: INS promoter inh, Ins promoter up)
Brc1ccc(CNc2nc3ccccc3n2CCN2CCCCC2)cc1	none (no result: INS promoter inh, Autophagy mod, WT yeast gro inh, Lmaj promast)
Cc1cc(Oc2ccc3ccccc3c2)nc(SCC(=O)c2ccccc2)n1	Lmaj promast 93

From PubChem BioAssay
